Consider 42 sequences from paper PMC7819943, “Rice protein-binding microarrays: a tool to detect cis-acting elements near promoter regions in rice”.

Whole data set: some 39,000 sequences, median “fluorescence intensity (a.u.)” near 4,300, cut for the highest 2% near 39,000. Many of the other results were omitted from the sample, so the highest values are more common in it than they were.

This test concerns the target T1, OsSMF1 (Oryza sativa, UniProt Q6ZLB0 1-436).
T1 sequence: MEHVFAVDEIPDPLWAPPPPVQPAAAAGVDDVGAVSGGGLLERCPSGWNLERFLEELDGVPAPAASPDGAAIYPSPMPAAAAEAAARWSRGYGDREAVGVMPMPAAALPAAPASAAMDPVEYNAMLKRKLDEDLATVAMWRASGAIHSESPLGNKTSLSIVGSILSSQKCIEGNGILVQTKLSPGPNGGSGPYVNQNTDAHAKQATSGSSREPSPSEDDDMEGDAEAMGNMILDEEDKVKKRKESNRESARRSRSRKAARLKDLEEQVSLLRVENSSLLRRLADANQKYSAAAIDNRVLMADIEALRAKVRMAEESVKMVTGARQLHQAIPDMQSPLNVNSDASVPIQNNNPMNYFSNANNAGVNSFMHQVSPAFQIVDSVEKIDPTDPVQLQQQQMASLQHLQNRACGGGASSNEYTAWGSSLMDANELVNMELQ
As to the kind of experiment: protein-binding microarray (RPBM); PBS, 2% BSA, 51.3 ng/ul salmon testes DNA, 50 uM zinc acetate, 200 nM TF, 25 C, 1 h; high values mean tight binding. The note with it: protein: recombinant; tags: N-terminal polyhistidine and DsRed monomer fusion (pET32a); chain copies: 2; label: CyDye5-dUTP incorporated in the synthesized complementary strand; 3' TTTTT single-stranded linker to array surface; dsDNA, one strand shown. A digest of the protocol: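 The binding signal is fluorescence intensity per array feature (arbitrary units). Readings came from an Axon 4000B scanner after a washed, 2% BSA-blocked, double-stranded custom Agilent array had been incubated for 1 h at 25 °C with 200 nM protein and 50 µM zinc acetate. The protein was a Ni–NTA-purified transcription factor fused N-terminally to polyhistidine and DsRed, expressed in E. coli BL21-CodonPlus.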
Consider “CACCGCTACCTACGTTGTCGCCACCCACGTCAATAATCCTCGGAGTCACCTAGTGCAG”, for which the binding signal was 6310 fluorescence intensity (a.u.).

With “ATAAAGAATATGTAGAATTGGAACTATGCTAAGAGAAGAGCGGAGTCACCTAGTGCAG”, the binding signal is 3280 fluorescence intensity (a.u.).

Turning to “GTGCCTGACAATCCTACAGGTGAAATCAACCCCTTTCATCCGGAGTCACCTAGTGCAG”, the binding signal was 40800 fluorescence intensity (a.u.).

With “TGGCCATCGCCTACGGTGAGCAGTCATCGTCGTCCATCCGCGGAGTCACCTAGTGCAG”, the binding signal was 4090 fluorescence intensity (a.u.).

Turning to “ATGCTATTATATAAGAGAAAATATAATGATGCTGGCCGTGCGGAGTCACCTAGTGCAG”, the binding signal is 3240 fluorescence intensity (a.u.).

Take “GCACCTCGCAATATCCATGGTCCCCGCTGCCCGTGGACTCCGGAGTCACCTAGTGCAG”: the binding signal is 41200 fluorescence intensity (a.u.).

As for “CTTAGCCGGCTATACGCGGCTACGTTGGCTGACTTGGTAGCGGAGTCACCTAGTGCAG”, the binding signal was 4170 fluorescence intensity (a.u.).

For the sequence “GAATTAGCTTGATTGACAGAAACAAATGGCTACAACTACACGGAGTCACCTAGTGCAG”, the binding signal is 65500 fluorescence intensity (a.u.).

In the case of “AATCTGCACCGGTTTTGATAGTTAAGGGACTAATTGTATCCGGAGTCACCTAGTGCAG”, the binding signal was 41700 fluorescence intensity (a.u.).

For the sequence “GAGCCGAGACTGAGAGAGAGATCGGCGCCGGCTGTGAACGCGGAGTCACCTAGTGCAG”, the binding signal was 48100 fluorescence intensity (a.u.).

Regarding “GGTTTAGACGTGGCGGTGGTGGGTGGCGTACGTTTGGGTTCGGAGTCACCTAGTGCAG”, the binding signal is 5180 fluorescence intensity (a.u.).

For the sequence “CATTCCCTCCTCCTCCTCCTCCTCCTCCTGAATCCCTCCTCGGAGTCACCTAGTGCAG”, the binding signal was 3380 fluorescence intensity (a.u.).

Take “CAACCAAGCAAGCGGCAGCAGAGCGCGAGTCATGCGACCCCGGAGTCACCTAGTGCAG”: the binding signal is 3180 fluorescence intensity (a.u.).

Consider “TCCTTGATCCTTTATTTGATATTTGTTTAGATATATAATTCGGAGTCACCTAGTGCAG”, for which the binding signal is 37900 fluorescence intensity (a.u.).

For “CGTCCCTTGGACGTCATCTTCTCCTCACGTGCATTGCCTCCGGAGTCACCTAGTGCAG”, the binding signal was 4360 fluorescence intensity (a.u.).

On to “TATTTTGGAGCGGACGAAGTAATAATATAGTACACGTCGGCGGAGTCACCTAGTGCAG”, for which the binding signal was 5310 fluorescence intensity (a.u.).

With “ATCACTTCATTATCACATGACAGACCAACATATAATGATGCGGAGTCACCTAGTGCAG”, the binding signal was 44500 fluorescence intensity (a.u.).

As to “TTGCAAACACAGGAATTACCGTTTGATTGAACCACAGGAACGGAGTCACCTAGTGCAG”, the binding signal is 12300 fluorescence intensity (a.u.).

Regarding “GAGTATTTGGCATGGTTGTAGCGTTGGTGACCTGAGTCATCGGAGTCACCTAGTGCAG”, the binding signal is 7270 fluorescence intensity (a.u.).

Regarding “ATTAGATTTACCGCAAACAATGACGTCCTCCCTGCCTGGACGGAGTCACCTAGTGCAG”, the binding signal was 4900 fluorescence intensity (a.u.).

For “GTTTGTTGTCGATACAATCACTAGTTGTGTTTGTTAATTTCGGAGTCACCTAGTGCAG”, the binding signal was 4170 fluorescence intensity (a.u.).

“GTTTCTTATTTTATGAATGGTATGAGTAAGAATATGTTTGCGGAGTCACCTAGTGCAG”: the binding signal is 3690 fluorescence intensity (a.u.).

On to “TTATTGGTGGATGCCTCTGAGTCGGATGTGGGTCGTACAACGGAGTCACCTAGTGCAG”, for which the binding signal was 3660 fluorescence intensity (a.u.).

Consider “ACAGCGTAGGCTTTTCTTTCACGTCACCACGCGTACGCGACGGAGTCACCTAGTGCAG”, for which the binding signal was 6560 fluorescence intensity (a.u.).

On to “GGTTTAACCGTTTGGTAGCTGACATGTGCGCCTGGGCATACGGAGTCACCTAGTGCAG”, for which the binding signal was 3380 fluorescence intensity (a.u.).

As for “CGACCGACATATCTTCATAATTACCAAGTCATCATGCGACCGGAGTCACCTAGTGCAG”, the binding signal was 4520 fluorescence intensity (a.u.).

For “CGGCTCCGCCGCACTTGCTCGGCCGTCCACGCCGGCACGGCGGAGTCACCTAGTGCAG”, the binding signal is 3640 fluorescence intensity (a.u.).

For the sequence “CTCCCGCCGTGGCACGCGCGACGTGCCGCGTGCGCACAGGCGGAGTCACCTAGTGCAG”, the binding signal was 46800 fluorescence intensity (a.u.).

For “CTTCAAGAAGGTTACGCTGACAGAACGGCGACAACGTCCGCGGAGTCACCTAGTGCAG”, the binding signal was 3220 fluorescence intensity (a.u.).

With “GATGTGACGTGATGTGATGGAAAGTTGGGAGTTGGGGAAACGGAGTCACCTAGTGCAG”, the binding signal is 6040 fluorescence intensity (a.u.).

Consider “TTTACCATTGCGGGTGCTCTAATAGGTGGCATGCCATGCGCGGAGTCACCTAGTGCAG”, for which the binding signal is 4740 fluorescence intensity (a.u.).

In the case of “TAACACAACTATTTACTCAGCTCACGTGTTTCATTAACAACGGAGTCACCTAGTGCAG”, the binding signal was 3340 fluorescence intensity (a.u.).

For the sequence “GATCTAGCCGACTCGATCCCGCCGATGACGATTCCATCCCCGGAGTCACCTAGTGCAG”, the binding signal is 39300 fluorescence intensity (a.u.).

“CCAAAGCTGCGCAGCACCCTGAACGGCACCACACCACGGACGGAGTCACCTAGTGCAG”: the binding signal was 57400 fluorescence intensity (a.u.).

Regarding “ACAAACTTTGTATACGTGTATAAAATATTGATATATGTACCGGAGTCACCTAGTGCAG”, the binding signal is 4410 fluorescence intensity (a.u.).

Consider “CTGGATCGAATTGCCACGTAAGCGCCACGTCAGTGCCACACGGAGTCACCTAGTGCAG”, for which the binding signal is 20700 fluorescence intensity (a.u.).

On to “GGCATAATAGGCCAGCCGTGTAGGCAGAGACACCAGTCGGCGGAGTCACCTAGTGCAG”, for which the binding signal is 4530 fluorescence intensity (a.u.).

With “CCCGTCGTTGTCCACCCCGTCCCATTCCACGACCGTCGTCCGGAGTCACCTAGTGCAG”, the binding signal was 3390 fluorescence intensity (a.u.).

As to “TCACCAGCGTCCGGTCAGCCATGGCGCTGAGTGGCCTCTTCGGAGTCACCTAGTGCAG”, the binding signal was 21000 fluorescence intensity (a.u.).

For “AAAACGACCGGTTTTGACGTAAATCCACAAGGCGTTATGACGGAGTCACCTAGTGCAG”, the binding signal is 58400 fluorescence intensity (a.u.).

For the sequence “GGAACTTCTGTTTAGGCATTTGCACCTGAAATATGATCTGCGGAGTCACCTAGTGCAG”, the binding signal is 3190 fluorescence intensity (a.u.).

In the case of “TGGTGCTGGTCCTCAACATGCATGTGCTATGGCAAGATCCCGGAGTCACCTAGTGCAG”, the binding signal was 42800 fluorescence intensity (a.u.).
